# Hits are enriched below; roughly 4% of the tested compounds scored in any of these assays.
# 697 NFkB inh: inhibitors of PMA/ionomycin-induced NF-kB reporter, 697 cells, primary screen, B-cell NF-kB inhibitor project, cell-based, luminescence, uHTS; 697 B-cell NF-kB luciferase reporter, 16 h; inhibition, % at 4 µM; actives 0.33% (n = 330,000); AID 435022, 2010; in the data active = inhibition above about 35%
# Gli-Sufu antag: Gli-Sufu pathway antagonists, primary screen, luciferase luminescence, Sufu-KO-LIGHT cells, uHTS; AID 588413, 2011; inhibition, % at 5 µM; actives 0.74% (n = 340,000); Sufu-KO-LIGHT fibroblasts, Gli luciferase reporter luminescence;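 active = inhibition above about 55%, limit read from the data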
# Beta cell apopt: inhibitors of cytokine-induced beta cell apoptosis, primary screen, luminescence; INS-1E cytokine-induced death, ATP luminescence, 48 h; percent of positive-control rescue, neutral wells zero; protection from apoptosis, % (concentration not given with the values); actives 0.8% (n = 300,000); AID 435005, 2010;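 active = Every replicate reaches about 75%, or at least half do and their mean reaches it too, limit read from the data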;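 also: higher means more ATP so stronger rescue from cytokine killing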
# Jurkat NFkB inh: inhibitors of induced NF-kB luciferase reporter, primary screen, TCR NF-kB activation inhibitor project, cell-based, luminescence, uHTS | Jurkat, PMA/ionomycin-induced NF-kB luciferase reporter | inhibition, % at 4 µM | actives 0.53% (n = 330,000) | AID 435003, 2010; in the data active = inhibition above about 50%
# Mdm2-MdmX inh: inhibitors of human Mdm2-MdmX association, primary screen, cell-based, luminescence, split luciferase, SaOS-2, uHTS. Protein Mdm4 (Homo sapiens) + E3 ubiquitin-protein ligase Mdm2 (Homo sapiens), …. SaOS-2 split-luciferase Mdm2/MdmX complementation. inhibition, % at 8 µM. actives 3% (n = 330,000). AID 485346, 2010;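 active = inhibition of at least 50% at 8 µM in the primary screen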
# Target sequence (O15151 whole entry, looked up): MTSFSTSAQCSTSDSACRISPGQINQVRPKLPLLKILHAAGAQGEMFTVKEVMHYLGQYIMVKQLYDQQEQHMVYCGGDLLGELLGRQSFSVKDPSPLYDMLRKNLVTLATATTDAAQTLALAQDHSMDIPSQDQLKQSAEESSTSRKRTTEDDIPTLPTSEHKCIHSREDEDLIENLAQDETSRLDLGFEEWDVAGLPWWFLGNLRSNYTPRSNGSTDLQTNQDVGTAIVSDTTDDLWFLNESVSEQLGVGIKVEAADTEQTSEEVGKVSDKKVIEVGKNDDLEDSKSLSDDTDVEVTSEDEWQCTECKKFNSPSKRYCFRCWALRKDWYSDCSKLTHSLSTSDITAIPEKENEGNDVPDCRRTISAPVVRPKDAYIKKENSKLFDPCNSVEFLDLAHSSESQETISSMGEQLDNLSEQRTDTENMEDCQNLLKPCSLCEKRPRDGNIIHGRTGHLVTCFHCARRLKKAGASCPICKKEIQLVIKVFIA
# Target sequence (Q00987 whole entry, looked up): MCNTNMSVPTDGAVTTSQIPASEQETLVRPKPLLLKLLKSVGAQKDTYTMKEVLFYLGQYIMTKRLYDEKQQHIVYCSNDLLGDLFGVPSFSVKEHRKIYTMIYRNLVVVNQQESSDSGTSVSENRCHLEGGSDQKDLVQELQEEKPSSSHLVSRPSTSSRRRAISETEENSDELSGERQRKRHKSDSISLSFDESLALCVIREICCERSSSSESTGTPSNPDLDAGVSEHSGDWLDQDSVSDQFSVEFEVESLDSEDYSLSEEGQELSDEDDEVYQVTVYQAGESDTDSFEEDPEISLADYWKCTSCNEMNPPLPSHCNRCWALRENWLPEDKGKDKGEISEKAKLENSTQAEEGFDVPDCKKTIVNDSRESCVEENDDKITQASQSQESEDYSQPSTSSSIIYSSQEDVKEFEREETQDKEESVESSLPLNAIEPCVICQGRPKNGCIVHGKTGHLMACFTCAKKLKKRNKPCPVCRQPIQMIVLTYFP
# Jurkat NFkB conf: PMA/ionomycin-induced NF-kB reporter inhibitors, Jurkat retest, confirmation, T-cell NF-kB inhibitor project, cell-based, luminescence, single concentration. inhibition, % at 4 µM. Jurkat NF-kB luciferase, 16 h. actives 27% (n = 2,700). shares compounds with Jurkat NFkB inh. AID 435020, 2010;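 active = inhibition reaching about 45% at 4 µM in either replicate, limit read from the data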
# 697 NFkB conf: PMA/ionomycin-induced NF-kB reporter inhibitors, 697 retest, confirmation, B-cell NF-kB inhibitor project, cell-based, luminescence, single concentration; shares compounds with 697 NFkB inh; 697 B-cell NF-kB luciferase, 16 h; inhibition, % at 4 µM; actives 35% (n = 2,000); AID 449746, 2010; in the data active = inhibition mostly above about 28%, no sharp cut-off; inactive = mostly below about 22%
# A number is an active result; – = inactive; · = no result shown.
SMILES,697 NFkB inh,Gli-Sufu antag,Beta cell apopt,Jurkat NFkB inh,Mdm2-MdmX inh,Jurkat NFkB conf,697 NFkB conf
O=C(Nc1cc(S(=O)(=O)Nc2ccc(Cl)cc2)ccc1O)c1ccc(S(=O)(=O)N2CCCCCC2)cc1,–,–,–,–,–,·,·
Cc1noc(C)c1COc1cccc(C(=O)NC(C)(C)C)c1,–,–,–,–,–,·,·
Cc1cc(C(C)(C)C)ccc1OCCN(C)C,–,–,–,–,–,·,·
Cc1cc(C)n2c(SCC(=O)Nc3cc(S(=O)(=O)N(C)C)ccc3C)nnc2n1,–,–,–,–,–,·,·
Cc1ccccc1-c1nc2cc(NC(=O)C3CC3)ccc2o1,–,–,–,–,–,–,–
Nc1nc2c(-c3ccc(Br)cc3)nnn2c2ccccc12,–,–,–,–,–,–,–
COc1ccc2[nH]c3c(c2c1)CCN1C(=O)N([C@@H](C)C(=O)NCCc2ccc(F)cc2)C(=O)[C@]31C,–,–,–,–,–,·,·
COc1ccc(O)c(C(=O)CC(=O)c2ccccc2)c1,–,·,–,–,–,–,–
CCCCCCCCNc1ncnc2ccccc12,107,82,101,71,–,68,100
CCc1ccc2oc(-c3ccc(NC(C)=O)cc3)nc2c1,–,–,–,–,–,–,–
COc1ccccc1N1CCN(c2ccc3ccccc3n2)CC1,–,–,·,–,–,–,–
COc1ccc(C(=O)Nc2ccc3ccccc3c2)c(OC)c1,–,–,–,–,–,–,–
Oc1c(N=Nc2ccccc2)sc2ccccc12,–,–,–,–,–,–,–
CCCCOc1ccc(OC(=O)c2cccnc2)cc1,–,–,–,–,–,·,·
COc1cc(/C=C/C(=O)c2ccc(F)cc2)cc(OC)c1OC,–,–,–,–,–,·,·
CN(C)c1ccc(/C=N/N=C/c2ccccc2O)cc1,–,–,–,–,–,–,–
O=C(NCc1n[nH]c(=S)n1-c1ccc([N+](=O)[O-])cc1)c1ccc(S(=O)(=O)N2CCOCC2)cc1,–,–,–,–,–,·,·
O=C(Nc1nc2c(F)cccc2s1)c1ccco1,–,–,–,–,–,·,·
O=C(/C=C/c1ccc([N+](=O)[O-])cc1)c1cccs1,–,–,–,–,–,·,·
COc1cccc(/C=N/NC(=O)c2nnn(-c3nonc3N)c2C(C)C)c1,–,–,–,–,–,·,·
c1ccc2c(c1)CC(CN1CCNCC1)O2 (configuration not stated),–,–,·,–,–,·,·
CC1Cc2cc(-c3csc(NC(=O)Cc4cccs4)n3)ccc2N1S(C)(=O)=O (configuration not stated),56,–,–,57,–,76,–
Cn1cnc2c1c(=O)n(Cc1ccc(Cl)cc1Cl)c(=O)n2C,–,–,–,–,–,·,·
Nc1nc(Nc2ccccc2)nc2ccccc12,–,–,–,–,–,·,·
O=c1oc2ccccc2cc1-c1nc2c(s1)CCCC2,–,–,–,–,–,–,–
SMILES,697 NFkB inh,Gli-Sufu antag,Beta cell apopt,Jurkat NFkB inh,Mdm2-MdmX inh,Jurkat NFkB conf,697 NFkB conf
Cc1ccc(/C=N/Nc2nc3ccccc3s2)o1,–,–,–,–,–,–,–
Cc1ccc(Nc2nc(-c3ccccc3)cs2)nc1,–,–,·,–,–,–,–
Cc1[nH]c2ccc(F)cc2c1CCN(Cc1ccncc1)C(=S)Nc1cccc(F)c1,–,–,–,–,–,·,·
COc1ccccc1N(/N=C1\Sc2ccccc2C1=O)C(C)=O,–,–,–,–,–,·,–
C=CCn1c(SCC(=O)Nc2cc3oc4ccccc4c3cc2OC)nnc1-c1cnccn1,–,–,–,–,–,·,·
Cc1c(C(=O)Nc2cccc([N+](=O)[O-])c2)csc1-c1ccccc1,–,–,–,–,–,–,–
Nc1ccccc1C#Cc1ccccc1,–,–,–,55,–,–,–
C(=C\CSc1nnnn1-c1ccccc1)/CSc1nnnn1-c1ccccc1,–,–,–,–,–,·,·
Cc1cc(C)nc(SCC(N)=O)n1,–,–,–,–,–,·,·
COc1ccc(N/C=C/C(=O)c2ccccc2)cc1,–,–,–,–,–,·,–
Brc1ccc(-c2cn3ccccc3n2)cc1,–,–,–,–,–,–,–
CCCn1c(N)c(C(=O)COc2ccc(Br)cc2F)c(=O)n(C)c1=O,–,–,–,–,–,·,·
COCCSc1ccccc1C(=O)N1CCc2ccccc21,–,–,–,–,–,·,·
Cc1cc(C)nc(Nc2nc(-c3ccccc3)cs2)n1,–,–,–,–,–,–,–
CC(C)Cc1cc(C(C)(C)C)ccc1OC(=S)N(C)C,40,–,·,51,–,60,33
O=C(Nc1ccc(SC(F)(F)F)cc1)c1ccccn1,–,–,–,–,–,–,–
Nc1c2c(nc3sc4c(c13)CCCC4)-c1ccccc1CC2,–,–,–,–,–,–,–
O=C(CSc1nc2cc(Cl)ccc2c(=O)n1Cc1ccco1)Nc1ccc(S(=O)(=O)N2CCOCC2)cc1,–,–,–,–,–,·,·
COc1ccccc1CNC(=O)CCC1N=C2c3ccccc3N=C(SCC(=O)NCC3CCCO3)N2C1=O (configuration not stated),–,–,–,–,–,·,·
Cc1ccc2nc(NC(=O)CCCC(=O)O)sc2c1,71,–,–,55,–,69,76
Cc1nn(-c2ccccc2)c(Cl)c1/C=N/Nc1nc2ccccc2[nH]1,–,–,–,–,–,–,–
Cc1ccc2c(c1)COc1c3ccc(C(=O)O)cc3nn1-2,76,·,–,93,–,68,–
C/C(N)=C(/C#N)C(=O)CSc1nnc(-c2ccc3c(c2)OCO3)o1,–,–,–,–,–,–,–
CC(C)C(=O)Nc1ccc2nn(-c3ccc(F)cc3)nc2c1,–,–,·,–,–,–,–
CC(C)(C)c1ccc(/C=N/Nc2ccc(C(=O)O)cc2)cc1,–,–,–,59,–,–,–
SMILES,697 NFkB inh,Gli-Sufu antag,Beta cell apopt,Jurkat NFkB inh,Mdm2-MdmX inh,Jurkat NFkB conf,697 NFkB conf
Cc1cc([N+](=O)[O-])nn1Cc1ccccc1F,51,–,–,97,–,62,76
Cc1ccnc(NC(=O)Nc2ccc(F)cc2)c1,–,–,–,–,–,–,–
c1cc2c(cc1Nc1nc(-c3ccc4c(c3)OCO4)cs1)OCCO2,–,–,–,–,–,·,·
N/C(=N\OC(=O)c1ccccc1)C(C(=O)NOC(=O)c1ccccc1)C1CCCCC1 (configuration not stated),·,–,·,·,·,·,·
COc1cccc(NC(=O)c2ccccc2)c1,–,–,–,–,–,·,·
Cc1ccc(-c2nc3ccc([N+](=O)[O-])cc3[nH]2)cc1,–,–,–,–,–,–,–

# Screening data deposited in PubChem by several laboratories.
